Results: PubChem BioAssay AID651820 (National Center for Advancing Translational Sciences (NCATS), 2012)
The whole screen tested about 340,000 compounds, of which about 12,000 (3.5%) were called active. Inconclusive results (about 18%) are left out. The call rests on the fitted dose curve; in most records, active means well fitted inhibition curve with a large enough effect; inconclusive means small, poorly fitted or top-dose-only effect, or another doubt; inactive means no such curve, though single readings can be large or run the other way. The full list was thinned out, with actives kept by preference.

Test: qHTS Assay for Inhibitors of Hepatitis C Virus (HCV)
Conditions: Huh7.5.1 HCVcc-Cre infection, luciferase reporter, 44 h; series mostly up to 41.8 µM; activity change, negative = inhibition: at the top concentration
Excerpt: Hepatitis C virus (HCV) infects about 200 million people in the world. Many infected people progress to chronic liver disease including cirrhosis with a risk of developing liver cancer. To date, there is no effective vaccine for hepatitis C. Current therapy based on interferon is only effective in about half of the patients and is associated with significant adverse effects. The fraction of people with HCV who can complete a successful treatment is estimated to be no more than 10 percent. Recent development of direct-acting antivirals against HCV, such as protease and polymerase inhibitors, is promising but still requires combination with peginterferon and ribavirin for maximal efficacy. In addition, these agents are associated with high rate of resistance and many have significant side effects. Due to the lack of a culture system for infectious HCV, the search for new HCV drugs has been greatly hampered. […] High-throughput screening (HTS) with an infectious HCV system would cover the complete spectrum of potentially druggable targets in all stages of HCV lifecycle, and would have more biological relevance than other cell-based assays. Moreover, targeting several key processes in the viral life cycle may not only increase antiviral efficacy; more importantly, it may also reduce the capacity of the virus to develop resistance to the compound. The goal of this project is to identify novel HCV inhibitors as new therapies for hepatitis C, using a highly sensitive and specific assay platform which is based on a HCV infectious cell culture system established in the laboratory and adapted for high-throughput HCV drug screen. NIH Chemical Genomics Center [NCGC] NIH Molecular Libraries Probe Centers Network [MLPCN] MLPCN Grant: MH095511 Assay Submitter (PI): Jake Liang, NIDDK
The assay will start with plating 1,000 cells/well in 3 µL volume and culture for 4 h. Then 23 nL of compounds from the library collection will be added to each well, followed by adding 2.5 µL of HCVcc-Cre virus (~ 0.5 moi) and further cultured for 44 h before the luciferase assay. A volume of 4.5 µL luciferase substrates will be added to each well and the plates will be incubated at room temperature for 15 min. and then read for 15 sec. for the luciferase activity
On the % scale 0 is the no-effect control and ±100 the full control effect.

SMILES	Potency	activity change, negative = inhibition
COc1cc(/C=C/C(=O)OCC(=O)NC2CC2)cc(OC)c1OC	–	-13.3% (inactive)
CC(c1nnc(SCC(=O)Nc2sccc2C#N)n1-c1ccc(Cl)cc1)N(C)C (stereo not drawn)	22.4 µM (active)	–
O=C(CC1SC(N2CCOCC2)=NC1=O)Nc1ccccc1F (stereo not drawn)	–	3.09% (inactive)
CN1CCc2nc(SC(C(=O)O)c3ccccc3)c(C#N)c(-c3cccs3)c2C1 (stereo not drawn)	10 µM (active)	–
CCOC(=O)c1ccc(NC(=O)CCn2c(=O)oc3ccccc32)cc1	–	24.3% (inactive)
COc1ccc(-c2nc(CS(=O)(=O)CC(=O)NCc3cccc(Br)c3)c(C)o2)cc1	–	8.12% (inactive)
CCCn1c(C)cc(/C=C(\C#N)C(=O)OCC(=O)N(C)c2c(N)n(Cc3ccccc3)c(=O)[nH]c2=O)c1C	–	-12.5% (inactive)
COc1ccc(S(=O)(=O)N2CCOCC2)cc1NC(=O)COc1ccccc1	–	-5.17% (inactive)
O=C(O)CCc1cccnc1	0.891 µM (active)	–
O=C(c1ccc(F)cc1)N1CCC(C(=O)N2CCN(S(=O)(=O)c3ccccc3Br)CC2)CC1	–	15.5% (inactive)
COc1ccc2c(C)cc3nnnn3c2c1	–	-4.35% (inactive)
CCCN(CC1CC1)C(=O)COC(=O)c1ccc(C)cc1O	–	-14.8% (inactive)
Cc1ccccc1OCC(O)CN1CCN(c2ccccn2)CC1 (stereo not drawn)	–	1.82% (inactive)
COc1cc(NC(=S)NCc2ccco2)c(OC)cc1Cl	–	-10.1% (inactive)
Cc1nc2ccc(N)nc2nc1C	–	25.2% (inactive)
COc1ccc(-c2nc3cc([N+](=O)[O-])ccc3o2)cc1OC	–	13.9% (inactive)
Cc1cc2oc(=O)cc(CN3CCN(Cc4ccccc4)CC3)c2cc1C	–	-11.3% (inactive)
O=C1N[C@H](Cc2ccccc2)C(=O)N[C@H]1Cc1cn(S(=O)(=O)c2ccccc2)c2ccccc12	–	8.46% (inactive)
Cc1cccc(-c2ncc(CN3CCC(CO)(CCCc4ccccc4)CC3)cn2)c1	10 µM (active)	–
CN(C(=O)c1cccc(NC(=O)Cc2ccc(NC(=O)C3CCCN(C(=O)C4CCCC4)C3)cc2)c1)C1CCC1 (stereo not drawn)	–	-26.3% [at 8.37 µM] (inactive)
CCOC(=O)c1cc(-c2ccccc2C)n(Cc2cc(C)no2)n1	–	-15.8% (inactive)
CC(=O)N1c2ccc(S(=O)(=O)N3CCCC(C(=O)Nc4cccc(Cl)c4)C3)cc2CC1C (stereo not drawn)	5.62 µM (active)	–
COc1ccccc1N1CCN(c2nc(C)cc(=O)[nH]2)CC1	–	11.3% (inactive)
CC(C(=O)Nc1ccc(S(=O)(=O)N2CCCC2)cc1)N(C)Cc1ccc(F)cc1 (stereo not drawn)	–	-4.33% (inactive)
CC(C)(C)n1nnnc1C(c1ccc(F)cc1)N1CCN(Cc2ccc3c(c2)OCO3)CC1 (stereo not drawn)	–	-0.102% (inactive)
O=C(N/N=C/c1ccccn1)c1cccnc1	–	9.35% (inactive)

SMILES	Potency	activity change, negative = inhibition
CN(C(=O)c1cccc(NC(=O)Cc2ccc([N+](=O)[O-])cc2)c1)C1CCC1	3.16 µM (active)	–
Brc1ccc2nc(N3CCCC3)sc2c1	11.2 µM (active)	–
COC(=O)c1c(-c2ccsc2)oc2ccc(-c3cc(OC)c(OC)c(OC)c3)cc12	12.6 µM (active)	–
Cc1ccc(NC(=O)C2CCCN2C(=O)OCc2ccccc2)cc1C (stereo not drawn)	–	-3.3% (inactive)
COc1ccc(-c2csc(Nc3ccc(O)cc3)n2)cc1	12.6 µM (active)	–
O=C1c2ccccc2C(=O)N1CCC#Cc1ccc2cc(C3(O)CCCCC3)oc(=O)c2c1	–	-24.6% (inactive)
CCN1CC(CN(C)Cc2nc(-c3ccc(Cl)cc3)no2)CC1=O (stereo not drawn)	11.2 µM (active)	–
O=C(CCNS(=O)(=O)c1ccccc1C(F)(F)F)Nc1ccncc1	–	8.22% (inactive)
Cc1cc(C(=O)N/N=C\C(Br)=C\c2ccccc2)c(C)o1	–	-28.1% (inactive)
CCCCC(C(=O)OCC(=O)c1ccc(OC)cc1)N1C(=O)c2ccccc2C1=O (stereo not drawn)	–	-29.6% (inactive)
COc1ccc(C(=O)Nc2nc(-c3ccc(S(=O)(=O)N4CCOCC4)cc3)cs2)cc1	35.5 µM (active)	–
Cc1cccc(-n2ncc3c(=O)[nH]c(SCC(=O)Nc4cc(C)on4)nc32)c1	–	0.218% (inactive)
N#Cc1c(/N=C/N2CCCC2)oc(-c2ccccc2)c1-c1ccccc1	14.1 µM (active)	–
CSc1nccc(NC(=O)c2ccc(C(C)(C)C)cc2)n1	1.78 µM (active)	–
O=S(=O)(Nc1cc(Cl)ccc1N1CCOCC1)c1ccccc1Cl	–	-5.1% (inactive)
CCCCN(C(=O)c1cccc(N2C(=O)c3ccccc3C2=O)c1)c1c(N)n(CCCC)c(=O)[nH]c1=O	–	16.2% (inactive)
CCCCn1c(=S)[nH]c2ccccc2c1=O	–	-12.8% (inactive)
CC(C)(C)OC(=O)N1CCC(C(=O)Nc2cccc(C(=O)NCCc3ccccc3)c2)CC1	8.91 µM (active)	–
COc1ccc(C)cc1NC(=O)CSc1nc(SC)ns1	11.2 µM (active)	–
O=c1oc2ccccc2c(=O)c2ccccc12	–	-4.58% (inactive)
Cc1cn(COC/C=C/c2ccccc2)c(=O)[nH]c1=O	–	12.5% (inactive)
O=[N+]([O-])c1ccc(NS(=O)(=O)c2ccccc2)c(Cl)c1	–	-7.59% (inactive)
CCn1c(COc2ccccc2)nnc1SCC(=O)Nc1ccc2c(c1)OCCO2	–	6% (inactive)
CCOC(=O)c1c(C)nc2c(c1C)c(=O)oc1ccccc12	–	11.3% (inactive)
CCOC(=O)CSc1nnc(-c2ccco2)n1C	–	-6.89% (inactive)
O=C(c1ccc2c(c1)N(Cc1ccc(F)cc1)C(=O)CS2)N1CCOCC1	–	14.1% (inactive)

SMILES	Potency	activity change, negative = inhibition
O=C(/C=C/c1cccc([N+](=O)[O-])c1)OCC(=O)N1CCOCC1	–	-1.47% (inactive)
O=c1[nH]c(N2CCN(Cc3ccc4c(c3)OCO4)CC2)nc2c1CCCC2	–	2.31% (inactive)
COc1ccc(C(=O)N2CCN(c3ncccn3)CC2)cc1S(=O)(=O)N1CCOCC1	–	0.727% (inactive)
CN1CCC(N(C)C(=O)c2ccc(Cl)c(S(=O)(=O)Nc3ccc(Cl)cc3)c2)CC1	–	7.94% (inactive)
CC(C)(C)OC(=O)C[C@@H]1C/C=C\C[C@@H](CC(=O)N(CCO)Cc2ccccc2)C(=O)N[C@H](Cc2ccccc2)COC1=O	–	14.1% (inactive)
CCOc1cc(NC(=O)c2ccco2)c(OCC)cc1NC(=O)COc1ccccc1	–	-15.5% (inactive)
CCOc1cc(C(=O)N(Cc2ccccc2)c2ccc(C)cc2)ccc1OCC(=O)N1CCOCC1	–	-5.74% (inactive)
S=c1ccc2ccccc2[nH]1	–	8.78% (inactive)
CN(c1cccc(NC(=O)c2ccc(CN3CCc4ccccc4C3)cc2)c1)S(C)(=O)=O	11.2 µM (active)	–
O=C(NCCN1CCOCC1)c1ccc2c(c1)N(Cc1ccc(Cl)cc1)CCS2	–	8.59% (inactive)
CCOc1ccc(C(=O)Nc2cc(OC)ccc2OC)cc1	8.91 µM (active)	–
COc1ccc(-c2cc3ncccc3cn2)cc1	–	-19.5% (inactive)
CCOC(=O)CSc1nc2c(c(=O)n(C)c(=O)n2C)n1Cc1ccccc1F	–	-0.781% (inactive)
CN(CC(=O)O)C(=O)c1ccccc1	–	-4.81% (inactive)
CN(Cc1ccccc1)C(=O)COC(=O)/C=C/c1ccc2c(c1)OCO2	–	-6.21% (inactive)
CCOC(=O)c1csc(NC(=O)c2ccc(S(=O)(=O)N3CCCC3)cc2)n1	–	-8.37% (inactive)
COc1ccc(C(=O)OCC(=O)N2CC(=O)Nc3ccccc32)cc1Br	–	11.8% (inactive)
Cc1ccc(Nc2nc(-c3sc(NC(=O)c4ccccc4)nc3C)cs2)cc1	–	-15.4% (inactive)
CC(NC(=O)c1ccccc1)C(=O)OCC(=O)Nc1cccc(S(=O)(=O)N2CCCC2)c1 (stereo not drawn)	–	11.6% (inactive)
O=C(Nc1ccncc1)c1cc2ccccc2o1	–	-23.4% (inactive)
O=C(CCN1C(=O)c2ccccc2C1=O)NCCCn1ccnc1	–	21.1% (inactive)
CC(C)(CNC(=O)CNC(=O)C1CCCCC1)N1CCOCC1	–	7.89% (inactive)
CC(CN1CCOCC1)c1ccccc1 (stereo not drawn)	–	10.7% (inactive)
CCOC(=O)N(Cc1ccccc1)C1CC1	–	28.4% (inactive)
COc1cccc(NC(=O)CN(C)C(=O)CSC(=S)N2CCCC2)c1	–	7.26% [at 8.37 µM] (inactive)
Cc1occc1C(=O)Nc1cccc(S(=O)(=O)N2CCOCC2)c1	–	-4.28% (inactive)

SMILES	Potency	activity change, negative = inhibition
O=C(Nc1ccccc1-c1nnn(CC(=O)N2CCN(c3ccccc3)CC2)n1)c1cccs1	12.6 µM (active)	–
Cc1nnc(NC(=O)c2ccc3nccnc3c2)s1	–	17.6% (inactive)
Cc1ccc2nc(-c3ccccn3)cc(C(=O)Nc3ccc4c(c3)OCO4)c2c1	–	-30% (inactive)
O=C(COC(=O)c1cc[n+]([O-])cc1)Nc1ccc(Cl)c(C(F)(F)F)c1	–	0.896% (inactive)
CS(=O)(=O)c1ccc(Cl)c(NC(=O)COC(=O)c2cccc(S(=O)(=O)N3CCCC3)c2)c1	–	8.03% (inactive)
O=C(COC(=O)/C=C/c1cccc(Cl)c1)NCc1cccs1	–	17.5% (inactive)
O=C(COC(=O)COc1ccccc1F)Nc1cccc(S(=O)(=O)N2CCCCC2)c1	–	2.99% (inactive)
O=C(C1Cc2ccccc2CN1C(=O)c1ccco1)N1CCN(c2ccccc2)CC1 (stereo not drawn)	–	-1.5% (inactive)
O=c1c2ccccc2nc2n1C(CSCc1cccc(C(F)(F)F)c1)CS2 (stereo not drawn)	10 µM (active)	–
Cn1c(=O)c2c(nc(Br)n2CCSc2nc3ccccc3o2)n(C)c1=O	–	-24% (inactive)
OCC(O)C1OCOC(C(O)CO)C1O (stereo not drawn)	–	9.97% (inactive)
COc1ccc(Br)cc1/C=N/Nc1ccc(S(=O)(=O)Nc2ccccc2C(=O)O)cc1[N+](=O)[O-]	–	-16% (inactive)
O=C1CN(C(=O)COC(=O)/C=C/c2ccc(F)cc2)c2ccccc2N1	–	3.6% (inactive)
Cc1csc(SCC(=O)N(c2ccccc2)C(C)C)n1	–	13.2% (inactive)
C/C(=N\NC(=O)Cc1ccc(Br)cc1)c1cccnc1	–	11% (inactive)
CN(CC(=O)Nc1ccc(F)cc1)CC(=O)N1CCCCC1	–	-1.19% (inactive)
CCN(CC)CCNC(=O)c1ccc(NS(=O)(=O)c2ccc3c(c2)OCCO3)cc1	–	9.4% (inactive)
Cc1csc(NC(=O)Nc2ccccc2[N+](=O)[O-])n1	–	-16.5% (inactive)
Cc1cccc(NC(=O)c2sc3nc4c(c(-c5ccco5)c3c2N)CCC4)c1	–	-12.9% (inactive)
COc1ccc(-c2oc3ncnc(NCCCO)c3c2-c2ccc(OC)cc2)cc1	12.6 µM (active)	–
COc1ccccc1CNS(=O)(=O)c1cc(C(=O)NCc2ccccn2)c(Cl)cc1Cl	–	-7.19% (inactive)
CCOC(=O)CNC(=O)CSc1nnc(COc2ccc(Cl)cc2)n1CC	–	15.3% (inactive)
Cc1c[n+]([O-])ccc1[N+](=O)[O-]	–	-10.3% (inactive)
Cc1[nH]c2ccccc2c1/C=N/NC(=O)CNC(=O)c1ccc2c(c1)OCO2	–	-8.97% (inactive)
CCCCCCCCCCOC(=O)Cn1c(COc2ccc(C)cc2)[n+](C)c2ccccc21	31.6 µM (active)	–
